Bioassay records: PubChem, National Center for Advancing Translational Sciences (NCATS)
Mito fusion yeast – blocks mitochondrial division or promotes mitochondrial fusion | S. cerevisiae fusion-defective mutant growth rescue, CellTiterGlo 48 h | Potency, µM (highest dose often 46.1 µM), without a hit: at the highest dose growth rescue (activation), most hits filed as activators | 320,000 compounds, 0.23% hits | AID 485298; note: % of control where 0% means no effect; nearly all actives have a fitted effect of over 45% in size
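Growth-rescue viability read-out: after 48 h at the non-permissive 37C in glycerol/ethanol YPEG, yeast mitochondrial fusion mutants are measured by CellTiterGlo luminescence; compounds (23 nl pinned per well) restoring growth score as division inhibitors or fusion activators.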
Abeta rescue – A-beta toxicity reversal in yeast; yeast expressing A-beta42, growth rescue, OD600, 48 h; response scale: 0% DMSO, 100% iron-clioquinol control; Potency, µM (doses to about 46.1 µM), hits mostly activators; 410,000 compounds, 0.063% hits; note: nearly all actives have a fitted effect of over 55% in size
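Yeast growth medium received pinned compounds, then yeast cells expressing toxic A-beta were added; plates incubated at 30 C for 48 hr. Growth read as absorbance at 600 nm, normalized to DMSO and equimolar FeCl3 plus clioquinol controls.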
TDP43 rescue – TDP-43 toxicity inhibition in yeast. Potency, µM (highest dose often 46.1 µM), without a hit: at the highest dose growth rescue (activation), usual class: activators. AID 652104. TDP-43 expressing yeast growth rescue, BacTiter-Glo, 24 h. 410,000 compounds, 1.8% hits; note: % of control where 0% means no effect; nearly all actives have a fitted effect of over 50% in size
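Yeast expressing TDP-43 (pregrown in raffinose, seeded at OD600=0.02 in galactose medium) exposed to compounds 24 hr at 30 deg C. Growth read by BacTiter-Glo luminescence; rescue of toxicity appears as increased signal.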
AT treatment – potential ataxia-telangiectasia treatment; F2112 A-T fibroblasts, KAP-1 phosphorylation AlphaLISA; neocarzinostatin DNA damage 30 min before lysis; Potency, µM (series often up to 57.5 µM), for inactives: at the highest dose activation, most hits filed as activators; 320,000 compounds, 0.19% hits; note: % of control where 0% means no effect; nearly all actives have a fitted effect of over 45% in size
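ATM-like activity read as KAP-1 phosphorylation via AlphaLISA donor/acceptor antibody pairs after lysis and 6 hr at 25C. Cells were ATM-null patient fibroblasts (F2112, hTERT), dosed 60 min, then exposed to the DSB inducer NCS for 30 min.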
FUS suppressor – FUS proteinopathy suppression in yeast | 390,000 compounds, 0.24% hits | S. cerevisiae FUS-expressing, growth rescue, OD600, 24 h | Potency, µM (series often up to 76.6 µM), actives largely listed as activators;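 note: plate controls were DMSO vehicle for no effect and reference control for full effect; nearly all actives have a fitted effect of over 55% in size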
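S. cerevisiae expressing FUS from galactose induction served as the toxicity model. Growth after 24hr at 30C, read as absorbance at 600 nm, indicates suppression of toxicity; compounds dosed at several concentrations.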
aSyn yeast inh – alpha-synuclein toxicity inhibition in yeast. Yeast expressing alpha-synuclein, growth rescue, BacTiter-Glo, 24 h. Potency, µM (series often up to 46.1 µM), for inactives: top-dose growth rescue (activation), actives largely listed as activators. 370,000 compounds, 0.14% hits. AID 652106; note: % of control where 0% means no effect; nearly all actives have a fitted effect of over 65% in size
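Readout is rescue of growth in alpha-synuclein-expressing yeast, so inhibitors of toxicity appear as activators. Growth after 24 hr at 30 deg C in galactose medium is quantified by luminescence.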
* hit, by the source's call; i = inactive; ? = inconclusive; · = no result shown; [ ] = dose if it differs, or a comment. The list is not random: actives were taken first. Their share in the collection is about 2.4%. Calls come from the whole dose curve; as a rule, active = well fitted curve in the direction sought with a large enough effect; inconclusive = small, poorly fitted or top-dose-only effect, or another doubt; inactive = no such curve, though single readings can be large; an effect the other way counts as inactive or inconclusive. Potency is the fitted concentration of half-maximal effect.

SMILES | Mito fusion yeast | Abeta rescue | TDP43 rescue | AT treatment | FUS suppressor | aSyn yeast inh
Cc1cc(C)cc(-n2c(SCC(N)=O)nc3c([nH]c4ccccc43)c2=O)c1 | · | i | 0% | · | i | 0%
O=C(Oc1oc(-c2ccco2)nc1C=Nc1ccccc1)c1ccoc1 | 0% | i | -22% | -3% | i | ?
Nc1ncnc2c1ncn2C1O[C@H](CO)[C@@H](O)[C@@H]1O (stereo partly drawn) | 6% | i | 8% | -8% | i | -1%
CCOCCc1nn2c(=O)cc(COC(=O)CNC(=O)c3cccc(C)c3)nc2s1 | · | i | -7% | · | i | ·
O=C(c1ccco1)N1N=C(c2cccs2)CC1c1ccc(F)cc1 (stereo not drawn) | ? | i | ? | 1% | i | ·
O=C1C=C(c2ccc3c(c2)OCCO3)C[C@@H](c2ccc(F)cc2)C1 | ? | ? | 22µM* | 2% | i | 0%
COc1ccc(C2=C(c3ccc([N+](=O)[O-])cc3)C(=O)OC2)cc1 | -8% | i | -8% | 2% | i | -5%
CCn1c(/C=C\c2ccccc2C)nc2ccccc2c1=O | 19% | i | 22µM* | 0% | i | -5%
COCCCNc1nc2ccccc2nc1NS(=O)(=O)c1cccc(C)c1 | 9% | i | 14µM* | 3% | i | -5%
CCc1cc2c(=O)[nH]c(-c3ccccn3)nc2s1 | -2% | ? | ? | -3% | · | 18µM*
C=CCn1c(SCc2ccc(C#N)cc2)nnc1-c1cccc(Cl)c1 | 0% | i | 14µM* | -5% | i | 6%
CC1CCN(c2nc(-c3ccncc3)nc3ccccc23)CC1 | 25% | i | 13µM* | -2% | i | ?
CN(C)S(=O)(=O)c1cccc(NC(=O)c2cc3ccccc3o2)c1 | -4% | i | 8.9µM* | 1% | i | ·
CC(C)c1ccc(-n2cnn(-c3ncccc3[N+](=O)[O-])c2=O)cc1 | -2% | i | 11µM* | 8% | i | -3%
COc1ccc(-c2sc3ccc(OC)cc3c2C#CCCO)cc1 | 18% | i | 22µM* | ? | ? | 2%
COc1cccc(-c2cc(N3CCN(C(=O)c4ccoc4)CC3)n3nc(-c4cccc(Cl)c4)cc3n2)c1 | · | i | 3.5µM* | · | i | 7%
COc1ccc(/C=C2\CCc3ccccc3C2=O)cc1O | -1% | i | 14µM* | 3% | i | -13%
COCCCNc1nc2ccccc2nc1NS(=O)(=O)c1ccccc1 | 4% | i | 19% | 0% | i | -1%
Cc1c(NC(=O)c2cnn3c(C(F)(F)F)cc(-c4ccco4)nc23)c(=O)n(-c2ccccc2)n1C | 5% | i | 3% | 16µM* | i | 8%
O=C(O)c1ccc(N/N=C/c2ccc(-c3cccc(Cl)c3)o2)cc1 | -1% | i | 18µM* | 0% | i | -16%
O=C(NCCO)C1(C(=O)C2CC2)CC(c2ccccc2C(F)(F)F)=NO1 (stereo not drawn) | · | · | · | · | i | ·
C[C@@H]1COC(=O)[C@H](NC(=O)OCC2c3ccccc3-c3ccccc32)C/C=C\C[C@@H](CC(=O)N(CCO)Cc2ccccc2)C(=O)N1 | · | i | 18% | -1% | i | 0%
COc1cccc(-c2cc3nc(C)cc(N4CCN(C(=O)c5ccoc5)CC4)n3n2)c1 | · | i | 0% | · | i | -1%
Cc1cccc(Nc2nnc(SCC(=O)Nc3ccccc3[N+](=O)[O-])s2)c1 | 9% | i | -2% | -3% | · | 0%
CCCc1cc(=O)[nH]c(SCc2nc(-c3ccc(C)cc3)no2)n1 | · | i | -20% | · | i | ·
SMILES | Mito fusion yeast | Abeta rescue | TDP43 rescue | AT treatment | FUS suppressor | aSyn yeast inh
COc1ccccc1NC(=S)N(Cc1ccccc1)Cc1ccccn1 | 13% | ? | 22µM* | 3% | i | 4%
Cc1ccc(-n2nnc(-c3nc(-c4cccs4)no3)c2N)cc1C | · | i | 19% | · | i | ·
CC(C)Oc1ccc(C(=O)OCC(=O)NC(=O)NC2CCCC2)cc1 | -6% | ? | 20µM* | 3% | i | 17%
COc1cc(N2C(=O)C=CC2=O)ccc1N1C(=O)C=CC1=O | · | i | 20µM* | · | · | 15%
CC(=O)OCc1c(-c2ccccc2)c2cc([N+](=O)[O-])ccc2n1C | -5% | i | -3% | -3% | i | 1%
COc1ccc(-c2csc(C(C)(NC(C)=O)c3ccc(OC)cc3)n2)cc1 (stereo not drawn) | · | i | ? | · | i | -21%
CC12CC3CC(C)(C1)CC(Nc1nc(N4CCOCC4)nc4ccccc14)(C3)C2 | -1% | i | 20µM* | 10% | i | 9%
Cc1ccc(C(=O)OCC(=O)N2CCC(c3ccccc3)=N2)c(C)c1 | -2% | i | -9% | 6% | i | 5%
Cc1nn(-c2ccccc2)c2sc(C(=O)O)cc12 | 2% | i | ? | -5% | i | -22%
CCc1nn(CCCC(=O)N2CCN(c3cc(Cl)ccc3C)CC2)c(=O)c2cc3occc3n12 | · | i | 35µM* | · | ? | ·
COc1ccc2sc(-c3ccc(SC)cc3)c(C#CCO)c2c1 | · | i | 1% | 12% | i | -18%
COc1ccc(S(=O)(=O)N2CCOC23CCN(C(=O)c2c(F)cccc2Cl)CC3)cc1 | 14% | ? | 18µM* | 6% | i | 3%
Cc1cccc(N2CCN(C(=O)c3cnn(-c4ccccc4Cl)c3C3CCN(C(=O)OC(C)(C)C)CC3)CC2C)c1 (stereo not drawn) | · | i | 0% | · | i | ·
CCN(CC)C(=O)CC[C@H]1CC[C@]2(CCCN(Cc3ccccn3)C2)O1 | · | · | · | · | i | ·
C/C=C/c1cc(OC)c2c(c1)[C@H](C)[C@@H](c1ccc(O)c(OC)c1)O2 | · | i | 28% | · | i | 7.9µM*
COc1ccc(C(=O)/C=C/C(=O)N(Cc2ccc(F)cc2)C(C(=O)NC2CCCCC2)c2ccncc2)c(O)c1 (stereo not drawn) | ? | i | 20µM* | -4% | · | 25µM*
Cc1cccc(C(=O)OCc2cc(=O)n3ccsc3n2)c1 | · | i | 18µM* | · | i | ·
COc1ccc(C2SCCN2C(=S)Nc2cccc(Cl)c2)cc1 (stereo not drawn) | -5% | i | 18µM* | 1% | · | 19%
COC(=O)c1ccc(Cn2nc([N+](=O)[O-])c(Br)c2C)cc1 | -2% | ? | 14µM* | 4% | i | ?
CCNC(=S)NNC(=O)CSc1nc2ccccc2c(=O)n1-c1ccc(Cl)cc1 | · | · | · | · | i | ·
Cc1cc(N2CCN(c3ccccc3F)CC2)n2cnnc2n1 | · | i | ? | · | i | ·
